A selection: hits, their analogues and other compounds. The true share with any hit is near 3.9%.
GDH-TPI counter-1: counter-screen for M. tuberculosis FBA inhibitors: GDH-TPI coupled enzymes | GDH-TPI coupled enzyme counterscreen, NADH absorbance | actives 1.2% (n = 360,000) | inhibition, % at 4.8 µM; in the data active = inhibition above about 30%;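 also: 0% = DMSO wells and 100% = wells lacking the enzyme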
PrPC surface inh: reduces human prion protein on the cell surface. P04156. cell surface PrPC, TR-FRET read-out. inhibition, % at 13.8 µM. actives 0.43% (n = 370,000). AID 720596; in the data active = inhibition above about 24%; also: 0% = median of the test wells and 100% = reference compound wells
Mtb FBA inh: inhibits M. tuberculosis FBA enzyme | P9WQA3 | purified M. tuberculosis FBA, fluorescence read-out | inhibition, % at 1 µM | actives 2.3% (n = 360,000) | AID 588726;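 also: 0% = vehicle and 100% = reference inhibitor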
Target sequence (P9WQA3 whole entry, looked up): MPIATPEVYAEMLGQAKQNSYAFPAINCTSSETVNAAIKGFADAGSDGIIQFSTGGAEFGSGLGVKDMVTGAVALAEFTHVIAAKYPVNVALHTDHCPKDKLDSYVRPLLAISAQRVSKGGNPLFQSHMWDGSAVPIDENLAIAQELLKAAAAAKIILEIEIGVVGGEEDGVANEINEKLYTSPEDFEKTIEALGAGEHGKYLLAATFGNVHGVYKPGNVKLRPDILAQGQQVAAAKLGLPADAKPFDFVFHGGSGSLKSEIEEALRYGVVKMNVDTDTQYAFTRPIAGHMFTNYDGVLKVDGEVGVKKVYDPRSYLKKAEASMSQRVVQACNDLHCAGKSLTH
BH1578 lux ind: induces V. cholerae light production without autoinducers; V. cholerae BH1578 lux reporter, luminescence, 6 h; activation, % at 18.7 µM; actives 0.16% (n = 350,000); AID 588436; in the data active = activation mostly above about 9.7%, no sharp cut-off
3CLpro inhibitor: SARS-CoV 3CLpro protease inhibition | P0C6X7 | recombinant SARS-CoV 3CLpro, quenched FRET peptide cleavage | inhibition, % at 6 µM | actives 0.14% (n = 290,000); in the data active = inhibition above about 12%
Mtb FBA inh conf: Mtb FBA inhibition, confirmed. purified M. tuberculosis FBA, fluorescence read-out. actives 78% (n = 5,600). AID 651616. inhibition, % at 1 µM. shares compounds with Mtb FBA inh;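 also: 0% = vehicle wells and 100% = reference inhibitor wells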
GDH-TPI counter-2: counter-screen for M. tuberculosis FBA inhibitors: GDH-TPI coupled enzyme inhibition; shares compounds with Mtb FBA inh; GDH-TPI coupled enzyme counterscreen, fluorescence; inhibition, % at 1 µM; actives 81% (n = 5,600); AID 652141; in the data active = inhibition above about 10%
GDH-TPI DR: counter-screen for M. tuberculosis FBA inhibitors: GDH-TPI dose response; shares compounds with Mtb FBA inh; GDH-TPI coupled enzyme assay, fluorescence, artifact counterscreen; IC50, µM; actives 79% (n = 170); AID 652145; call rule not given here
Starred values were filed as active, the others as inactive; i = inactive; / = no result shown; + = active, no number. Rule as the data show it, unless noted: active = inhibition above about 27%; inactive = the rest.

SMILES | GDH-TPI counter-1 | PrPC surface inh | Mtb FBA inh | BH1578 lux ind | 3CLpro inhibitor | Mtb FBA inh conf | GDH-TPI counter-2 | others
Nc1ccc(-c2nc3cc(N)ccc3o2)cc1 | 34* | 8 | 37* | i | 1 | 81* | 51*
Cc1cc(OC(C)C(=O)NCc2ccncc2)c2c3c(c(=O)oc2c1)CCC3 (centres undefined) | 9 | 4 | 64* | i | -3 | 133* | 93*
CC1CCC2(CC1)NC(=O)N(CC(=O)N1CCOCC1)C2=O (centres undefined) | -8 | -3 | -2 | 0 | / | / | /
O=C(c1ccccc1OCc1ccccc1)N(Cc1ccccn1)CC1CCCO1 (centres undefined) | / | 3 | / | / | / | / | /
COc1ccc(C(=O)NCCNc2nc3ccc(C)cc3cc2C#N)cc1OC | -1 | 4 | 35* | i | -1 | + | 158*
CCCC(NS(=O)(=O)c1ccc(C)cc1)C(=O)O (centres undefined) | -11 | 0 | -3 | 3 | -8 | / | /
CC(=O)Nc1ccc(S(=O)(=O)c2c(N)n(CCN3CCOCC3)c3nc4ccccc4nc23)cc1 | 26 | -11 | 60* | -1 | 0 | 170* | 129*
COc1ccc(C(=O)N/N=C/c2c(CO)cnc(C)c2O)cc1 | 9 | 8 | 19 | 1 | -3 | / | /
CC(=O)NS(=O)(=O)c1ccc(NC(=O)c2cc(-c3ccc(C)cc3)nc3ccccc23)cc1 | 11 | -6 | -2 | i | 0 | / | /
CC1CC(C)CN(c2oc(-c3ccco3)nc2C#N)C1 (centres undefined) | 19 | 0 | 91* | 0 | -4 | 6 | 4
COc1ccc(CNc2nc3nc4c(c(=O)n3[nH]2)CCC4)cc1 | -3 | -4 | 1 | -5 | 2 | / | /
CC(=O)c1ccc(-c2ccc(C(=O)NCC(c3ccc(F)cc3)N3CCOCC3)o2)cc1 (centres undefined) | 21 | -4 | 55* | -1 | / | 57* | 32*
O=S1(=O)CCN2C=Nc3sc4c(c3C2=N1)CCCC4 | 4 | -7 | -3 | 0 | -1 | / | /
COc1ccc2cc3cc(C(=O)N4CCN(C5CCCCC5)CC4)oc3nc2c1 | 9 | / | 50* | -1 | -8 | 23 | 5 | GDH-TPI DR=1.7*
Cc1c(C)c2ccc(OCC(=O)N3CCN(C(=O)C4COc5ccccc5O4)CC3)cc2oc1=O (centres undefined) | 13 | -3 | 66* | i | 2 | 29* | 17*
Cc1cc(OC(C)C(=O)NCCCN2CCOCC2)c2c(C)cc(=O)oc2c1 (centres undefined) | -5 | 3 | 56* | i | 3 | 12 | -2 | GDH-TPI DR=2.7*
Cc1oc2ccccc2c1-c1cn2c(n1)SCC2 | 5 | 0 | 102* | -2 | 2 | 52* | 41*
O=c1[nH]c(CN(CCO)CCO)nc2c1C1(CCCCC1)Cc1ccccc1-2 | 16 | -1 | 1 | -1 | 1 | / | /
COc1cc(/C=C2\SC(=O)N(CCN)C2=O)ccc1OS(=O)(=O)c1cc(C)ccc1C | 10 | -9 | 1 | -1 | 10 | / | /
COc1cccc(C(=O)NC(=S)Nc2ccc(N3CCCC3)cc2)c1 | 5 | -3 | 1 | 0 | -3 | / | /
O=C(NNC(=O)c1cc2ccccc2cc1O)Nc1ccc(Br)cc1 | 12 | -1 | 28* | i | 5 | 106* | 91*
CCC(=O)N1c2ccccc2NC2=C(C(=O)CCC2)C1c1ccccc1 (centres undefined) | 24 | -1 | 3 | -1 | 1 | / | /
COC(=O)[C@@]12C[C@@H](CC(=O)N3CCSCC3)C(=O)N(Cc3ccco3)C1=CCC(C)(C)C2 | / | 1 | / | / | / | / | /
Cc1onc(-c2ccccc2Cl)c1C(=O)NCc1nnnn1-c1ccc(F)c(F)c1 | 10 | 4 | 1 | i | / | / | /
C[C@@H]1OC(C2CCCCC2)N(C)[C@H]2C[C@H]3c4cc(-c5ccc6c(c5)OCO6)ccc4CCN3C[C@@H]12 (some centres undefined) | / | -13 | / | / | / | / | /
SMILES | GDH-TPI counter-1 | PrPC surface inh | Mtb FBA inh | BH1578 lux ind | 3CLpro inhibitor | Mtb FBA inh conf | GDH-TPI counter-2 | others
Cc1ccc(S(=O)(=O)N2CCC3(CC2)OCCO3)cc1 | 6 | -3 | 0 | -1 | 0 | / | /
CCN1CCN(CCCNC(=O)C(=O)c2c(C)[nH]c3ccccc23)CC1 | 23 | 4 | -1 | 0 | 1 | / | /
CCCn1c(=O)[nH]c(=O)c2c1nc(-c1cccs1)n2CCOC | 15 | 4 | 90* | 0 | 0 | + | 167*
CCOc1cc(C(=O)OC(C(=O)NC(=O)NC)c2ccccc2)ccc1OCC(=O)N1CCOCC1 (centres undefined) | -1 | 8 | 0 | -2 | / | / | /
O=C(OC12CCCN(C1)/C(=C/c1cccc(Cl)c1)C2)c1cccc(F)c1 (centres undefined) | / | 3 | / | / | / | / | /
O=C(c1cn(-c2ccccc2)nc1-c1cccs1)N1CCN(c2ccccc2)CC1 | -17 | / | 3 | 0 | -7 | / | /
CC(=NCCO)c1c(O)n(C2CCCCC2)c(=O)[nH]c1=O | -2 | -2 | 2 | / | 2 | / | /
COc1ccc(N(CC(=O)NC2CCCC2)C(=O)c2ccc(C)s2)cc1OC | -2 | -4 | 0 | 0 | 3 | / | /
CCN1CCN(c2cc(-c3ccccc3)nc3cc(-c4cccc(F)c4)nn23)CC1 | 21 | 3 | 42* | -1 | -1 | 76* | 53*
CC(Oc1cc2oc(=O)c3c(c2cc1Cl)CCC3)C(=O)NCCN1CCOCC1 (centres undefined) | 24 | -3 | 12 | 0 | 0 | / | /
CC1(C)C2CC[C@]3(C)C(CC=C4[C@@H]5C[C@@](C)(CO)[C@@H](O)C[C@]56C[C@@H](OC6=O)[C@]43C)[C@@]2(C)CC[C@@H]1O (some centres undefined) | 2 | 3 | 3 | -1 | / | / | /
Fc1ccc2nc(Nc3nc4cc5c(cc4s3)OCCO5)sc2c1 | 16 | 12 | 59* | i | 1 | 75* | 63*
Cc1cc(-c2ccccc2)nc2oc(C(=O)NN)c(N)c12 | 9 | -13 | 39* | 0 | 2 | 55* | 44*
O=C(Nc1ccnn1C1CCN(Cc2ccc(CO)o2)CC1)c1cccc(F)c1 | 8 | 6 | 2 | 0 | / | / | /
Cc1cccc(OCC(=O)NCc2ccncc2)c1C | 3 | -6 | 1 | / | -1 | / | /
C=CCNc1ncnc2c1[nH]c1ccc(C)cc12 | 13 | 12 | 42* | -2 | 2 | 66* | 52*
Cc1nc(NCCO)c(C#N)c2c1COC(C)(C)C2 | 14 | -2 | 17 | 3 | -1 | / | /
Nc1ccccc1C(=O)Nc1nccs1 | 7 | -1 | 55* | i | 4 | 128* | 84*
CN(C1CCCCC1)S(=O)(=O)c1ccc(S(=O)(=O)N(CC(=O)Nc2ccccc2)C2CC2)cc1 | -4 | -2 | 0 | i | -2 | / | /
COc1ccc2[nH]c3c(c2c1)CCNC3=O | 2 | 0 | 88* | i | / | 44* | 36*
CCN(CC)CCCN(Cc1cc2cc3c(cc2[nH]c1=O)OCO3)C(=S)NCCCOC | 34* | -2 | 40* | 0 | -5 | + | 173*
Cc1cccc(C)c1NC(=O)c1cc(S(=O)(=O)N2CCC3(CC2)OCCO3)ccc1F | 4 | 1 | 0 | -1 | / | / | /
Cc1oc2c(CN3CCOCC3)c(O)ccc2c(=O)c1-c1ccc(Cl)cc1 | 28 | 4 | 65* | i | 1 | 37* | 22*
CCCc1cc(=O)oc2cc(C)cc(OC(C)C(=O)NCCN3CCOCC3)c12 (centres undefined) | 13 | 1 | 61* | -1 | 2 | 54* | 43*
O=C(CN1C(=O)COc2ccccc21)NCCCN1CCCCC1 | -1 | -7 | 2 | i | 0 | / | /
